Measurements published in PubChem BioAssay (NCI).
About 83,000 compounds went through this panel and 20% of them were active in at least one assay; those are over-represented in the sample as a whole.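 Assay: single dose, 48 h. Readout: percent growth (0 = no net growth; negative = cell death). Active: <10.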 Unmarked numbers belong to inactive results. Active and inactive are the calls of the source.

Tests used:
Assay in all cases: NCI-60 one-dose screen, 48 h (100 = growth as untreated, 0 = no growth, -100 = all killed)
Details in all cases: 10 µM unless noted
[1] = tested on: NCI-H23 lung
[2] = tested on: NCI-H226 lung
[3] = tested on: NCI-H322M lung
[4] = tested on: HOP-62 NSCLC
[5] = tested on: NCI-H460 lung
[6] = tested on: HOP-92 NSCLC
[7] = tested on: NCI-H522 lung
[8] = tested on: A549/ATCC NSCLC
[9] = tested on: COLO 205 colon
[10] = tested on: 786-0 renal

SMILES | growth [1] | growth [2] | growth [3] | growth [4] | growth [5] | growth [6] | growth [7] | growth [8] [%] | growth [9] | growth [10]
Oc1ccc(-c2cnc(-c3ccccc3)[nH]2)c(O)c1 | 108% | 86.2% | 94.9% | -12.1% (active) | 110% | 58.7% | 99.8% | 24.8 | 117% | 
CCCCc1n(Cc2ccc3ccccc3n2)cc[n+]1Cc1ccc2ccccc2n1 | 4.77% (active) | 26.7% | 41.4% | 25.2% | 16.5% | 4.31% (active) | 10% |  | -34.4% (active) | 56.9%
Cc1cc(C)c2c(n1)sc1c(Nc3ccc(O)cc3)ncnc12 | 9.96% (active) | 32.4% | 46.2% | 18.5% | 10.1% | 35.5% | 32.4% |  | 33% | 12.6%
Cc1ccc(N2C3c4ccccc4N(S(=O)(=O)c4ccc(C)cc4)C2c2ccccc2N3S(=O)(=O)c2ccc(C)cc2)cc1 | 99.9% | 94.3% | 106% | 107% | 99.5% | 101% | 106% |  | 115% | 112%
Cc1[nH]n(C(=O)c2ccncc2)c(=O)c1N=Nc1ccc(O)c(C(=O)O)c1 | 106% | 86.3% | 91.3% | -3.17% (active) | 114% | 62.7% | 104% | 21.9 | 113% | 
Fc1cc(-c2nnc3sc(-c4ccc(Cl)cc4)nn23)c(Cl)cc1Cl | 91.6% | 93.2% | 82.3% | 116% | 103% | 74.8% | 82.8% |  | 106% | 95.3%
CCCCCCCCCCC(C(O)c1ccccc1)N1CCCCC1 (centres undefined) | 49.6% | 33.6% | 45.8% | -75.3% (active) | -74.5% (active) | -14.8% (active) | 18% |  | -76.3% (active) | 29%
O=c1c2sc3ncc(Cl)cc3c2nnn1-c1cccc(Cl)c1 | 83.8% | 33.4% | 56.8% | 47.7% | 22% | 63.8% | 82% |  | 89.4% | 72.5%
CCCc1cc2c(cc1CN(Cc1cc3c(cc1CCC)OCO3)C(=N)OCC)OCO2 | 79.8% | 86.4% | 91.9% | 83.7% | 75.5% | 55% | 54.2% |  | 93.6% | 89.7%
CCCCN(CCCC)CCC(O)c1cc2ccc(C(F)(F)F)cc2c2cc(C(F)(F)F)ccc12 (centres undefined) | 43.1% | 83.1% | 61.3% | 79.1% | 5.31% (active) | -4.55% (active) | 3.17% (active) |  | 33.3% | 42.4%
Cc1cc(C)cc(NC(=O)Cn2nncc2CN2C(=O)CSC2=O)c1 | 97.5% | 104% | 109% | 102% | 107% | 124% | 94.5% |  | 108% | 108%
COc1cc(Nc2ccnc3ccc(Br)cc23)cc(OC)c1OC | 53.8% | 78.8% | 63.5% | 23.2% | 7.02% (active) | 49% | -17.8% (active) | 37.5 | 39% | 
O=[N+]([O-])c1cccc(N=C(Nc2cccc([N+](=O)[O-])c2)c2ccccc2)c1 | 86.4% | 91.6% | 81.2% | 89.9% | 102% | 47.4% | 59.5% |  | 109% | 83.6%
O=C1OC(c2ccc(-c3ccccc3)cc2)=C/C1=C/c1c(Cl)cccc1Cl | 94.7% | 84.1% | 85.7% | 76% | 99.4% | 59% | 89.3% | 11 | 103% | 
Cc1ccccc1N1C(c2ccccc2)=NNC12C=CC(=O)c1c(O)cccc12 (centres undefined) | 31.4% | 87.8% | 99.1% | 31.1% | 89.6% | 137% | 54.6% | 68.1 | 95.7% | 
O=C(C=P(c1ccccc1)(c1ccccc1)c1ccccc1)CCl | -23.2% (active) | -70.7% (active) | 10.3% | 13.9% | -11.9% (active) | -51.7% (active) | -77.7% (active) |  | -53.9% (active) | -75.8% (active)
C/C=C(\C)C(C(=O)NC1CCCCC1)N(C(=O)C1CCc2cc(F)ccc2O1)c1ccc([N+](=O)[O-])cc1 (centres undefined) | 91.9% | 72.5% | 92.8% | 87.3% | 82.5% | 92.6% | 81.9% |  | 98.7% | 90.1%
[O-]/[N+](=C\c1ccccc1)CC1(O)CCCCC1 | 104% | 99.5% | 112% | 109% | 103% | 78% | 93.7% |  | 117% | 109%
F | 41.1% [6.87 mM] | 90.6% [6.87 mM] | 46.4% [6.87 mM] | 10.7% [6.87 mM] | 45.1% [6.87 mM] | -5.03% [6.87 mM] (active) | 56.8% [6.87 mM] |  | 40.3% [6.87 mM] | -1.01% [6.87 mM] (active)
O=C(O)c1cn(-c2ccccc2)nc1-c1ccc(O)cc1 | 93.9% | 107% | 100% | 92.7% | 94.7% | 85.5% | 78.6% |  | 109% | 97.4%
CS(=O)(=O)Nc1cc(-c2cc3ncc(C#N)c(Nc4ccc(Oc5ccccc5)c(Cl)c4)c3s2)cnc1Cl | 56.6% | 64.3% | 26.9% | 54.8% | 21.7% | 45.6% | 32.4% | 55.2 | 66.9% | 
CN1CCN(Cc2ccc(NC(=O)c3cncc(C#Cc4ccc(N)nc4)c3)cc2C(F)(F)F)CC1 | 17.4% | -47.3% (active) | 25.9% | 8.59% (active) | 6.66% (active) | -25.5% (active) | 23.1% |  | -20.4% (active) | 21.6%
COc1ccc(C2C3=C(COC3=O)N(CCO)c3cc(OC)c(OC)cc32)cc1 (centres undefined) | 106% | 101% | 104% | 95.7% | 105% | 86.9% | 92.8% |  | 110% | 96.3%
Cc1cc2nc3c(=O)[nH]c(=O)nc-3n(CC=O)c2cc1C | 108% | 91% | 110% | 106% | 106% | 293% | 107% |  | 128% | 105%
COC(=O)c1cc2oc(/C=N/NC(=O)c3cc4oc(-c5cccc(C(F)(F)F)c5)cc4[nH]3)cc2n1Cc1ccccc1 | 93.1% | 109% | 88% | -2.75% (active) | 107% | 78.1% | 97.4% | 20.6 | 118% | 
Clc1cn2cc(-c3ccc(Cl)c(Cl)c3Cl)nc2s1 | 92.7% | 90.1% |  | 86.7% | 109% | 85.8% | 91.4% |  | 106% | 99.9%
Nc1ccc(C(OC(=O)c2cc3ccccc3c(Cc3c(O)c(C(=O)OC(c4ccc(N)cc4)(c4ccc(N)cc4)c4ccc(N)cc4)cc4ccccc34)c2O)(c2ccc(N)cc2)c2ccc(N)cc2)cc1 | 9.92% (active) | 30.8% |  | 6.24% (active) | 1.82% (active) | -6.69% (active) | 9.97% (active) | 10.7 | -83.7% (active) | 23.5%
COc1cc(NC(C)CCCN)c2ncccc2c1Oc1ccc(Cl)cc1 (centres undefined) | 87.4% |  | 64.5% | 77.7% | 83.8% | 43.4% | 87.9% | 87.9 | 6.98% (active) | 67.3%
CCOC(=O)c1c(NC(=O)c2ccccc2)sc2c(O)c(CN(CC)CC)ccc12 | 2.37% (active) | -21.7% (active) |  | -17.2% (active) | 4.01% (active) | 46.3% | -45.3% (active) | 11.4 | -74.7% (active) | 18.5%
COc1cc(-c2csc(NC(=O)Nc3cccc(C(F)(F)F)c3)n2)cc(OC)c1OC | 27.8% | 55.6% |  | 63.6% | 53.8% | 47.8% | 40.7% | 34.2 | 75.4% | 64.2%
